The values below come from PubChem BioAssay (EPA / NIEHS).

Results filed as inconclusive are left out. The source holds several records for some structures; these can differ, active in one and inactive in another. Calls of active or inactive are those of the source. How the source made its calls, unless noted: active means hit-call score of the fitted dose curve at least 0.9, where 1 is the maximum; inactive means score below 0.9.

Read-out in test [1]: E-selectin (Homo sapiens) (UniProt P16581)
As to the kind of experiment: BSK_3C_Eselectin: BioMAP Diversity Plus: 3C Assay for Eselectin Biomarker Activity (AID 2283015).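 Further: cell surface E-selectin protein quantified by ELISA 24 h after dosing.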 The following applies: primary human endothelial cells (HUVEC); actives raise or lower the signal. In a few lines:
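E-selectin ELISA readout, fitted bidirectionally relative to DMSO, taken 24 h post-dosing in HUVEC cultures of the 3C system. Overt cytotoxicity tracked with sulforhodamine B staining of parallel wells.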

Read-out in test [2]: Interleukin-1 alpha (IL1a), IL1A (gene 3552)
The experiment in a line: BSK_BE3C_IL1a: BioMAP Diversity Plus: BE3C Assay for Interleukin-1 alpha (IL1a) Biomarker Activity (AID 2283016). The conditions noted are these: primary human bronchial epithelial cells; actives raise or lower the signal. The method in brief:
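IL-1a measured by ELISA after 24 h treatment of human primary bronchial epithelial cells, with gain or loss of signal fitted versus DMSO. Parallel cultures stained with SRB gauge overt cytotoxicity.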

Read-out in test [3]: Monocyte Chemoattractant Protein-1 (MCP1), CCL2 (gene 6347)
As to the kind of experiment: BSK_3C_MCP1: BioMAP Diversity Plus: 3C Assay for Monocyte Chemoattractant Protein-1 (MCP1) Biomarker Activity (AID 2283017). The conditions noted are these: primary human endothelial cells (HUVEC); actives raise or lower the signal. In a few lines: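 MCP-1 was measured by ELISA 24 h after dosing in primary HUVEC 3C cultures and fitted in both directions relative to DMSO; cytotoxicity was checked by SRB total-protein staining in parallel wells.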

Read-out in test [4]: Monocyte Chemoattractant Protein-1 (MCP1), CCL2 (gene 6347)
The experiment in a line: BSK_4H_MCP1: BioMAP Diversity Plus: 4H Assay for Monocyte Chemoattractant Protein-1 (MCP1) Biomarker Activity (AID 2283018). The following applies: primary human endothelial cells (HUVEC); actives raise or lower the signal. The method in brief:
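ELISA of MCP-1 (CCL2) 24 h after chemical dosing of HUVEC in the BioMAP 4H system. Gain or loss versus DMSO fitted; parallel SRB staining (560 nm) tracked overt cytotoxicity.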

Read-out in test [5]: Interleukin-8 (IL8), CXCL8 (gene 3576)
As to the kind of experiment: BSK_3C_IL8: BioMAP Diversity Plus: 3C Assay for Interleukin-8 (IL8) Biomarker Activity (AID 2283020). The following applies: primary human endothelial cells (HUVEC); actives raise or lower the signal. In a few lines: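 IL-8 was measured by ELISA in HUVEC cultures 24 h after chemical dosing, with gain or loss of signal fitted relative to DMSO. Parallel SRB total-protein staining tracked overt cytotoxicity.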

Read-out in test [6]: Monokine induced gamma interferon (MIG), CXCL9 (gene 4283)
The experiment in a line: BSK_3C_MIG: BioMAP Diversity Plus: 3C Assay for Monokine induced gamma interferon (MIG) Biomarker Activity (AID 2283021). The conditions noted are these: primary human endothelial cells (HUVEC); actives raise or lower the signal. In a few lines:
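ELISA measurement of MIG in human umbilical vein endothelial cells 24 h after treatment. Cytotoxicity tracked by SRB staining in parallel cultures; gain or loss of signal fitted relative to DMSO.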

Test [7] in a line: BSK_3C_SRB: Viability Assessment in the BioMAP Diversity Plus: 3C Assay (AID 2283023).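 Further: fitted both ways against DMSO so a hit may be signal rise or drop.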 The following applies: primary human endothelial cells (HUVEC). In a few lines:
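Cytotoxicity readout in parallel HUVEC 3C cultures: after 24 h compound exposure, cells fixed with 10% TCA, stained with 0.1% SRB and read at 560 nm. Gain or loss relative to DMSO fitted.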

Read-out in test [8]: Matrix Metallopeptidase 1 (MMP1), MMP1 (gene 4312)
As to the kind of experiment: BSK_BE3C_MMP1: BioMAP Diversity Plus: BE3C Assay for Matrix Metallopeptidase 1 (MMP1) Biomarker Activity (AID 2283024). The following applies: primary human bronchial epithelial cells; actives raise or lower the signal. The method in brief: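 ELISA measurement of MMP-1 after 24 h compound exposure of primary human bronchial epithelial cells. Changes in either direction fitted relative to DMSO; parallel SRB staining checked overt cytotoxicity.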

The nature of test [9]: BSK_3C_Vis: BioMAP Diversity Plus: 3C Assay for Morphology Visualization (AID 2283025).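 Further: fitted both ways so gain or loss versus DMSO counts.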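 On AC50: light microscopy image of cell morphology used as background control.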 The conditions noted are these: primary human endothelial cells (HUVEC). The method in brief:
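Light-microscopy visualization of HUVEC cultures at 24 h post-treatment, with DMSO as baseline for bidirectional fitting.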

The nature of test [10]: BSK_4H_SRB: Viability Assessment in the BioMAP Diversity Plus: 4H Assay (AID 2283027).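 Further: cells exposed to compound for 24 h before staining.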 The following applies: primary human endothelial cells (HUVEC). The method in brief: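 HUVEC, 24 h post-dose; 10% TCA fix, 0.1% SRB stain, A560 nm. Total protein = overt cytotoxicity, parallel to biomarker read. Bidirectional fit vs DMSO baseline.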
Test [11] in a line: BSK_BE3C_SRB: Viability Assessment in the BioMAP Diversity Plus: BE3C Assay (AID 2283028).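 On AC50: fitted both ways so AC50 may mark signal gain or loss versus DMSO.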 The conditions noted are these: primary human bronchial epithelial cells. The method in brief: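 Cytotoxicity read-out: SRB (0.1%) staining of TCA-fixed (10%) human lung bronchial epithelial cells, absorbance 560 nm, 24 h post-dosing. Curves fitted both directions relative to DMSO.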
Read-out in test [12]: Thrombomodulin, THBD (gene 7056)
The experiment in a line: BSK_3C_Thrombomodulin: BioMAP Diversity Plus: 3C Assay for Thrombomodulin Biomarker Activity (AID 2283029). The following applies: primary human endothelial cells (HUVEC); actives raise or lower the signal. In a few lines: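 ELISA measurement of thrombomodulin on HUVEC surface 24 h after chemical dosing; activity fitted in both directions relative to DMSO vehicle.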

Read-out in test [13]: Urokinase-type plasminogen activator receptor (uPAR), PLAUR (gene 5329)
As to the kind of experiment: BSK_4H_uPAR: BioMAP Diversity Plus: 4H Assay for Urokinase-type plasminogen activator receptor (uPAR) Biomarker Activity (AID 2283030). The following applies: primary human endothelial cells (HUVEC); actives raise or lower the signal. The method in brief:
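uPAR level read by ELISA on HUVEC cultures (BioMAP 4H) 24 h post-dosing, analyzed for gain or loss relative to DMSO. Parallel SRB staining assessed overt cytotoxicity.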

For test [14], the target named is human Thyroid Receptor alpha (THRa1), THRA (gene 7067) (UniProt P10827). As to the kind of experiment: ATG_THRa1_TRANS: Attagene TRANS-FACTORIAL HepG2 Assay for human Thyroid Receptor alpha (THRa1) (AID 2283014; active means hit-call score of the fitted dose curve at least 0.9, where 1 is the maximum). In a few lines:
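Transcripts from GAL4-UAS-driven reporters, measured after 24 h compound exposure by RT-PCR plus capillary electrophoresis of 6-FAM-labeled fragments, were fitted for gain of signal relative to DMSO. Cells: transiently transfected HepG2 expressing NR-Gal4 chimeras.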

Test [15] deals with human Vitamin D Receptor (VDR), VDR (gene 7421) (UniProt P11473). As to the kind of experiment: ATG_VDR_TRANS: Attagene TRANS-FACTORIAL HepG2 Assay for human Vitamin D Receptor (VDR) (AID 2283022; active means hit-call score of the fitted dose curve at least 0.9, where 1 is the maximum). In a few lines: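 Transactivation by an exogenous VDR-Gal4 chimera in transiently transfected HepG2 cells was measured as reporter transcript level 24 hours after chemical treatment. RT-PCR products were analysed by capillary electrophoresis and fitted in the positive direction relative to DMSO.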
human Vitamin D Receptor (VDR), VDR (gene 7421), sequence (P11473 whole entry, looked up, the tested form may be a part): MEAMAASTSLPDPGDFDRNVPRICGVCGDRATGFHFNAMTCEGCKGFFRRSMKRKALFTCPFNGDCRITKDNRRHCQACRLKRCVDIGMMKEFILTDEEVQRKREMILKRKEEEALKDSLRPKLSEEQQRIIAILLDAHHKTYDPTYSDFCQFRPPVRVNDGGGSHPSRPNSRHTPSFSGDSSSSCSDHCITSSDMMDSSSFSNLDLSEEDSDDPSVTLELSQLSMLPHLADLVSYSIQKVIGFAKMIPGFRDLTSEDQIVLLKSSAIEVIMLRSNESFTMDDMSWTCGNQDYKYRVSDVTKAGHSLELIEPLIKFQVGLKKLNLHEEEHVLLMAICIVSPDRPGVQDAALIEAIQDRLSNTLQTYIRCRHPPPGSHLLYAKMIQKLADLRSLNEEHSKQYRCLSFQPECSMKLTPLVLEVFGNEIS

For test [16], the target named is human Retinoid X Receptor beta (RXRb), RXRB (gene 6257) (UniProt P28702). As to the kind of experiment: ATG_RXRb_TRANS: Attagene TRANS-FACTORIAL HepG2 Assay for human Retinoid X Receptor beta (RXRb) (AID 2283013; active means hit-call score of the fitted dose curve at least 0.9, where 1 is the maximum). The method in brief: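 Readout is reporter transcript induction after 24 h dosing. It is measured by RT-PCR of total RNA followed by fluorescent capillary electrophoresis. HepG2 liver cells carry transfected multiple reporter units driven by an exogenous RXRb-Gal4 fusion; activity is relative to DMSO.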
human Retinoid X Receptor beta (RXRb), RXRB (gene 6257), sequence (P28702 whole entry, looked up, the tested form may be a part): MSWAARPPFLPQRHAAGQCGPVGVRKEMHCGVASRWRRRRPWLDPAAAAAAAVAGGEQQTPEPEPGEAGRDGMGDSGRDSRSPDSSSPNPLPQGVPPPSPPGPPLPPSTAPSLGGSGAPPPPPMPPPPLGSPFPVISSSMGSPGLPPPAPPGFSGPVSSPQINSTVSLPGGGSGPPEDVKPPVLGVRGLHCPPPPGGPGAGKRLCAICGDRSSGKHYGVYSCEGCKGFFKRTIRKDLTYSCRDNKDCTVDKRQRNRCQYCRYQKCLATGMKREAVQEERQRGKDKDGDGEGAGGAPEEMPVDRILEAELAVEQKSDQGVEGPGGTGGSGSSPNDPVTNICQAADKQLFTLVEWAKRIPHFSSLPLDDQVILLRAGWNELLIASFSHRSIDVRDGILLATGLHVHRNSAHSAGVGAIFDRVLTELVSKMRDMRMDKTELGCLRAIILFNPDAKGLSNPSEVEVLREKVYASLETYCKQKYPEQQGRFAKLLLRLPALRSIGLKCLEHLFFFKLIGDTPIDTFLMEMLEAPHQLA

Read-out in test [17]: Pselectin, SELP (gene 6403)
The experiment in a line: BSK_4H_Pselectin: BioMAP Diversity Plus: 4H Assay for Pselectin Biomarker Activity (AID 2283026). The conditions noted are these: primary human endothelial cells (HUVEC); actives raise or lower the signal. In a few lines:
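ELISA of surface P-selectin on HUVEC, 24 h after dosing, with parallel SRB staining (0.1% after 10% TCA fixation, 560 nm) for overt cytotoxicity. Activity fitted in both directions relative to DMSO.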

E-selectin (Homo sapiens), sequence (P16581 whole entry, looked up): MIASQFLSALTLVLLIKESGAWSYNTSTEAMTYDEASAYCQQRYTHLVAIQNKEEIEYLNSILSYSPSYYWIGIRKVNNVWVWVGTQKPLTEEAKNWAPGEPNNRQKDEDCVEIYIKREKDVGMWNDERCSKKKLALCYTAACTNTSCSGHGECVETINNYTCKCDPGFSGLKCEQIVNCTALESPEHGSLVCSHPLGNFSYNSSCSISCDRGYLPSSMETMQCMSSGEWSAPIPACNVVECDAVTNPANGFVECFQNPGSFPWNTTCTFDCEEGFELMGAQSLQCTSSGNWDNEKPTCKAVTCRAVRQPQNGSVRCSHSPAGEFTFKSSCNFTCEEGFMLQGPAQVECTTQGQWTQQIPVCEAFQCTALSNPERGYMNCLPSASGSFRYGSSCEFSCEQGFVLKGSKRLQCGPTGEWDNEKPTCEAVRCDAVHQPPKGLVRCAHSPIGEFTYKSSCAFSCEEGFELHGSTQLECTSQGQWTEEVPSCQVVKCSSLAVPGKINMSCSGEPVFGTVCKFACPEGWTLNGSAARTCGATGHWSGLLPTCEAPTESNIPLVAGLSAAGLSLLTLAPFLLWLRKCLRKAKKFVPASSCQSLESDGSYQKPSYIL
human Thyroid Receptor alpha (THRa1), THRA (gene 7067), sequence (P10827 whole entry, looked up, the tested form may be a part): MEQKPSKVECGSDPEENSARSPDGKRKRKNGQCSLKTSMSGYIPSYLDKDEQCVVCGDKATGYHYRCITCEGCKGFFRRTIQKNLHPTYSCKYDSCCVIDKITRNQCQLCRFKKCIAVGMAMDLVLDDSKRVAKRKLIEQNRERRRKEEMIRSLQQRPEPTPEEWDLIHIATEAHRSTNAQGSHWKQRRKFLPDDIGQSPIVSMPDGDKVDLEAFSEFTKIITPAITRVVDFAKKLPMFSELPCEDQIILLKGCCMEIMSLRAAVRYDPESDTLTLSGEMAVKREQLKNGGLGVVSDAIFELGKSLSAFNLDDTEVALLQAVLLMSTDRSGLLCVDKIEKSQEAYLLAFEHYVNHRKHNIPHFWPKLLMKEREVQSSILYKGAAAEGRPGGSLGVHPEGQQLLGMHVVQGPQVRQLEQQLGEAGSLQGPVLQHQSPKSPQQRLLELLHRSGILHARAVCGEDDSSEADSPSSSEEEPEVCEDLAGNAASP

Usually AC50 stands for the concentration at which the activity in the assay is half-maximal. Regarding `C=CC(=C)CC/C=C(\C)CCC=C(C)C`, the outcome in test [1], in test [2], in test [3], in test [4], in test [5] and in [6] was inactive. Further, the result in test [7], in [9], in test [10], in test [11], in test [12] and in test [13] was inactive. For the same molecule, the AC50 in test [8] was 0.00695 µM (active).

Consider `CCc1cccc(CC)c1NC(=O)C(=O)O`, for which the outcome in test [14] was inactive.

Take `Cc1ccc(N=Nc2c(O)ccc3ccccc23)c(C)c1`: the result in test [14], in test [1], in [2], in [3], in test [4] and in test [5] was inactive. Besides, the outcome in [6], in test [7], in test [8], in test [10], in test [11] and in [12] was inactive. Further, the outcome in test [13] was inactive. Besides, the AC50 in test [9] was 19.9 µM (active).

As to `COC(=O)C(F)(F)C(F)(F)C(F)(F)C(F)(F)C(F)(F)F`, the molecule was called inactive in test [15].

On to `O=C(O)CCC(F)(F)C(F)(F)C(F)(F)C(F)(F)C(F)(F)F`, for which the molecule was called inactive in test [16], in test [1], in test [2], in test [3], in test [4] and in [5]. The call in test [15], in test [7], in test [8], in [17], in test [10] and in test [11] was inactive. Also, the outcome in [12] and in test [13] was inactive.

As for `COc1cc([N+](=O)[O-])ccc1N`, the molecule was called inactive in [14] and in [15].

`COc1ccccc1NC(=O)c1cc2ccccc2cc1O`: the half-maximal activity concentration (AC50) in test [14] was 21.7 µM (active).

As to `O=C1OC(=O)c2cc(-c3ccc4c(c3)C(=O)OC4=O)ccc21`, in test [14], the molecule was classed as inactive.

In the case of `NC(C(F)(F)F)C(F)(F)F`, the result in test [14] was inactive.

For `O=C(O)CCC(F)(F)C(F)(F)C(F)(F)C(F)(F)C(F)(F)C(F)(F)F`, the call in [14], in test [1], in test [2], in test [3], in test [4] and in test [5] was inactive. Besides, the outcome in test [6], in test [7], in test [8], in [17], in [10] and in [11] was inactive. The result in test [12] and in [13] was inactive. For the same molecule, the AC50 in test [8] was 7.99 µM (active).

Regarding `CCCCCCCCCCCCCCCC(=O)OC`, the result in test [14] was inactive.

Consider `CCCCCCCCCCCCOS(=O)(=O)O`, for which the outcome in test [1], in [2], in test [3], in [4], in test [5] and in [8] was inactive. Moreover, the result in test [9], in [10], in [12] and in [13] was inactive. Further, in [11], the AC50 is 32.6 µM (active).

On to `CCOCCOCC`, for which the molecule was called inactive in [14].

On to `CCCCc1ccc2ccccc2c1S(=O)(=O)O`, for which, in [16], the AC50 was 77.1 µM (active). Further, the molecule was classed as inactive in test [15].
